From PubChem BioAssay (NCI) come the findings set out here.

This is part of a sample that, as a whole, favours compounds with a hit. Of some 79,000 tested, about 15% had one in any assay. A number with no mark means an inactive call. Calls of active or inactive are those of the source. Cut-off read from the data, not from the text of the source: active = growth inhibition above about 70%; inactive = the rest.

This assay in a line: NCI Yeast Anticancer Drug Screen. Data for the mgt1 strain (AID 153). To be noted: S. cerevisiae mgt1 mutant growth inhibition, stronger effect = higher value. The protocol: Growth inhibition of yeast strains with defined genetic alterations is measured as a screen for potential anti-cancer activity. Selected strains with alterations in DNA damage repair or cell cycle control were exposed to compounds and growth inhibition was measured relative to vehicle treated controls. The strain used in this assay is mgt1

On to `CCCCOCn1c(=O)[nH]c(=O)c2cc(Br)ccc21`, for which the growth inhibition was -52% (at 1.2 µM); -36% (at 3.7 µM); -47% (at 11.0 µM); -32% (at 33.0 µM); -32% (at 100.0 µM).

`CCCCCCN(CCCCCC)CC(O)c1ccnc2ccc(OC)cc12` (stereo not given): the growth inhibition is 1% (at 1.2 µM); 2% (at 3.7 µM); 0% (at 11.0 µM); -3% (at 33.0 µM); 74% (active) (at 100.0 µM).

`CNC(=O)OCc1c(COC(=O)NC)c(-c2ccc(Cl)cc2)n2c1CCC2`: the growth inhibition is, setting by setting: (at 1.2 µM) -47%; (at 3.7 µM) -55%; (at 11.0 µM) -49%; (at 33.0 µM) -17%; (at 100.0 µM) 98% (active).

For `CC(C)OC(=O)c1ccc(CCc2cc(O)c(Br)cc2O)cc1`, the growth inhibition is, setting by setting: (at 1.2 µM) 55%; (at 3.7 µM) 70% (active); (at 11.0 µM) 71% (active); (at 33.0 µM) 72% (active); (at 100.0 µM) 94% (active).

As to `Cc1c(C(C)C)cc(OCCO)cc1C(C)C`, the growth inhibition (at 1.2 µM) is -4%; the growth inhibition (at 3.7 µM) was -11%; the growth inhibition (at 11.0 µM) is -9%; the growth inhibition (at 33.0 µM) is -12%; the growth inhibition (at 100.0 µM) was 7%.

Take `CCCCc1nnc(NS(=O)(=O)c2ccc(C)cc2)s1`: the growth inhibition is, setting by setting: (at 1.2 µM) -25%; (at 3.7 µM) -28%; (at 11.0 µM) -12%; (at 33.0 µM) 25%; (at 100.0 µM) 85% (active).

In the case of `CCCCc1ccc(-n2c(C)c(COC(=O)NC)c(COC(=O)NC)c2C)cc1`, the growth inhibition is, setting by setting: (at 1.2 µM) -43%; (at 3.7 µM) -41%; (at 11.0 µM) 19%; (at 33.0 µM) 99% (active); (at 100.0 µM) 94% (active).

In the case of `O=[N+]([O-])/C=C/c1cc(Cl)c(/C=C/[N+](=O)[O-])cc1Cl`, the growth inhibition runs as follows: (at 1.2 µM) 36%; (at 3.7 µM) 48%; (at 11.0 µM) 68%; (at 33.0 µM) 96% (active); (at 100.0 µM) 92% (active).
